# Source: PubChem BioAssay (NCI)
# This is part of a sample that, as a whole, favours compounds with a hit. Of some 83,000 tested, about 20% had one in any assay.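 Compound tested at a single concentration for 48 hours in 96-well plates; a percent growth value below 10 was scored as active.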 Values without a mark were called inactive. Activity calls are given as the source filed them.
# Legend:
# Test in all cases: NCI-60 one-dose screen, 48 h (100 = growth as untreated, 0 = no growth, -100 = all killed)
# Conditions in all cases: 10 µM unless noted
# DU-145 prostate = tested on: DU-145 prostate
# K-562 leukemia = tested on: K-562 leukemia
# MALME-3M melanoma = tested on: MALME-3M melanoma
# MDA-MB-231 breast = tested on: MDA-MB-231 breast
# RXF 393 renal = tested on: RXF 393 renal
# SF-268 CNS = tested on: SF-268 CNS
# SF-295 CNS = tested on: SF-295 CNS
# SF-539 CNS = tested on: SF-539 CNS
# UACC-257 melanoma = tested on: UACC-257 melanoma
# M14 melanoma = tested on: M14 melanoma
SMILES,growth (DU-145 prostate),growth (K-562 leukemia),growth (MALME-3M melanoma),growth (MDA-MB-231 breast),growth (RXF 393 renal),growth (SF-268 CNS),growth (SF-295 CNS),growth (SF-539 CNS),growth (UACC-257 melanoma),growth (M14 melanoma)
CS(=O)(=O)N1CCN(Cc2cc3nc(-c4cccc5[nH]ncc45)nc(N4CCOCC4)c3s2)CC1 (tested in a mixture with another compound),21.3%,58.5%,-15.2% (active),42.9%,-34.2% (active),31.4%,1.83% (active),3.67% (active),20%,25%
CCCCCCCCCCCCCCCCNC(=O)Nc1ccc2ccccc2c1,126%,111%,95.4%,98.1%,104%,126%,106%,106%,95.5%,94.9%
C[C@H]1O[C@@H](O[C@H]2[C@@H](O)C[C@H](O[C@H]3[C@@H](O)C[C@H](O[C@H]4CC[C@]5(C)C6CC[C@]7(C)[C@@H](C8=CC(=O)OC8)CC[C@]7(O)C6CC[C@@H]5C4)O[C@@H]3C)O[C@@H]2C)C[C@H](O)[C@@H]1O (stereo not given in full),-100% (active),-45% (active),-63.9% (active),-48.6% (active),-27.1% (active),-100% (active),-98.2% (active),-94.6% (active),-100% (active),-81.1% (active)
O=C1c2cc3c(cc2-c2c1c1ccc(Cl)cc1c(=O)n2CCCNCCO)OCO3,-93.7% (active),-78.3% (active),-84.8% (active),-79.5% (active),-78.6% (active),-76.7% (active),-86.9% (active),-84.6% (active),-59% (active),-83.3% (active)
CCSc1nc(-c2ccc(F)cc2)c(C#N)c(=O)[nH]1,122%,124%,85.1%,114%,104%,116%,103%,108%,102%,110%
CSc1nc(Nc2ccc(S(=O)(=O)Nc3ccon3)cc2)c(C#N)c(-c2ccc(Cl)cc2)n1,106%,-0.642% (active),111%,102%,110%,105%,113%,106%,112%,88.1%
OC(c1ccccc1)C(NCc1ccccc1)c1ccccc1 (stereo not given),117%,106%,104%,98.3%,107%,92.8%,94%,90.6%,110%,79.9%
Nc1ccccc1C#Cc1ccccc1C#Cc1ccc(OCCCCCCOc2ccc(C#Cc3ccccc3C#Cc3ccccc3N)cc2)cc1,121%,121%,97.2%,86%,75.3%,121%,106%,97.8%,101%,108%
CN(C)c1ccc(-c2nc3ncc(Br)cc3o2)cc1,99.8%,81.5%,118%,90.2%,83.8%,114%,109%,91.4%,104%,97.6%
O=C1C(=O)/C(=C/c2ccccc2)CCCCCC/C1=C/c1ccccc1,64.6%,4.05% (active),90.9%,96.2%,-11.6% (active),60.6%,76.5%,103%,75.3%,50%
O=c1[nH]c(N2CCC(Cc3ccccc3)CC2)nc2sc3c(c12)CCCC3,107%,110%,102%,106%,104%,95.2%,94.6%,105%,85.4%,100%
CN(C)c1ncnc2c1ncn2C1CCCCO1 (stereo not given),115%,102%,101%,106%,114%,106%,116%,103%,106%,105%
BrC1CC(Br)c2c1c1c(c3c2C(Br)CC3Br)C(Br)CC1Br (stereo not given),115%,80.9%,95.7%,98.5%,80.3%,111%,103%,92%,105%,97.7%
